Source: the antibiotic and cytotoxicity screens of Wong et al. (2023)
The whole screen tested about 39,000 compounds, of which about 1,500 (3.8%) were called active. Shown is part of a subset that was picked to be rich in actives.

Each compound was assayed on HSkMC (human skeletal muscle cells) (assay: cytotoxicity call (relative viability < 0.9)). Settings: 10 µM.
For `Cc1noc(C)c1NC(=O)Nc1ccc2c(c1)C(=O)N([C@@H](C)CO)C[C@H](C)[C@@H](CN(C)Cc1ccncc1)OCCCC[C@@H](C)O2`, the cytotoxicity call was “inactive”. With `C[C@@H]1CCCCO[C@H](CN(C)C(=O)c2ccccc2)[C@H](C)CN([C@@H](C)CO)C(=O)c2cc(NC(=O)Nc3ccc(F)cc3)ccc2O1` the cytotoxicity call was “inactive”. In the case of `CC(C)=CCc1c2c(c3occ(-c4ccc(O)cc4)c(=O)c3c1O)C=CC(C)(C)O2`, the cytotoxicity call is reported as “inactive”. `C[C@@H]1CCCCO[C@@H](CN(C)C(=O)Cc2ccccc2)[C@@H](C)CN([C@H](C)CO)C(=O)c2cc(NC(=O)Nc3ccc(C(F)(F)F)cc3)ccc2O1` was tested, and the cytotoxicity call was “inactive”. For `Cc1ccc(S(=O)(=O)N(C)C[C@H]2Oc3c(NC(=O)Nc4ccc(C(F)(F)F)cc4)cccc3C(=O)N([C@H](C)CO)C[C@@H]2C)cc1`, the cytotoxicity call was “inactive”. For `C[C@H](CO)N1C[C@H](C)[C@H](CN(C)Cc2ccc(C(F)(F)F)cc2)Oc2ccc(NC(=O)Nc3ccc(C(F)(F)F)cc3)cc2C1=O`, the cytotoxicity call was “active”. In the case of `C[C@H](CO)N1C[C@H](C)[C@H](CN(C)C(=O)Cc2ccccc2)Oc2ncc(C#CC3(O)CCCC3)cc2C1=O`, the cytotoxicity call is reported as “active”. With `C[C@@H]1CCCCO[C@H](CN(C)S(=O)(=O)c2ccccc2)[C@H](C)CN([C@@H](C)CO)C(=O)c2cc(NS(=O)(=O)c3ccc(Cl)cc3)ccc2O1` the cytotoxicity call was “inactive”. For `Cc1cc(OCCCS(C)(=O)=O)cc(C)c1-c1cccc(COc2ccc3c(c2)OC[C@H]3CC(=O)O)c1`, the cytotoxicity call was “active”. In the case of `COc1cccc(NC(=O)N(C)C[C@H]2Oc3cc(C#Cc4ccncc4)ccc3S(=O)(=O)N([C@@H](C)CO)C[C@@H]2C)c1`, the cytotoxicity call is reported as “active”. `COc1ccc([Si](C)(C)[C@@H]2[C@@H](CCn3cc([C@H](O)c4ccccc4)nn3)O[C@]3(C(=O)N(c4ccccc4)c4ccccc43)[C@H]2C)cc1` was tested, and the cytotoxicity call was “inactive”. In the case of `COc1ccc2c3c([nH]c2c1)[C@@H](CO)N(CC1CCCCC1)C[C@]13CN(C1)C(=O)Nc1cccc(c1)F`, the cytotoxicity call is reported as “inactive”. In the case of `Cc1noc(C)c1S(=O)(=O)N(C)C[C@@H]1Oc2ccc(NC(=O)Cc3cn(C)c4ccccc34)cc2CC(=O)N([C@@H](C)CO)C[C@H]1C`, the cytotoxicity call is reported as “inactive”. In the case of `C[C@@H]1CN([C@H](C)CO)C(=O)c2cc(C#Cc3cccc(F)c3)cnc2O[C@H]1CN(C)CC1CCOCC1`, the cytotoxicity call is reported as “inactive”. `C[C@@H]1CCCCO[C@@H](CN(C)S(=O)(=O)c2ccc(Cl)cc2)[C@H](C)CN([C@@H](C)CO)C(=O)c2cc(NC(=O)Nc3ccc(C(F)(F)F)cc3)ccc2O1` was tested, and the cytotoxicity call was “inactive”. In the case of `O=C1N(Cc2ccccc2)Cc2ccccc2[C@H]2OC(c3ccc(OCCCO)cc3)=N[C@@]12CCS(=O)(=O)c1ccccc1`, the cytotoxicity call is reported as “inactive”. For `C[C@@H]1CN([C@@H](C)CO)C(=O)c2cc(NC(=O)Nc3cccc4ccccc34)ccc2O[C@H]1CN(C)Cc1ccc(C(F)(F)F)cc1`, the cytotoxicity call was “inactive”. `CC(C)(C)S(=O)N1Cc2cc(C(=O)NCc3ccc4c(c3)OCO4)nc(-c3cccc(C#CCC4CCCC4)c3)c2[C@@H]1CCO` (stereo partly specified) was tested, and the cytotoxicity call was “inactive”. For `COc1ccc(CN(C)C[C@@H]2Oc3c(NC(=O)c4cnccn4)cccc3C(=O)N([C@H](C)CO)C[C@H]2C)cc1`, the cytotoxicity call was “inactive”. For `C[C@@H]1CN([C@@H](C)CO)C(=O)c2cc(C#Cc3ccccc3F)cnc2O[C@@H]1CN(C)C(=O)Cc1ccncc1`, the cytotoxicity call was “inactive”. `C[C@@H]1CN([C@@H](C)CO)C(=O)Cc2cc(NC(=O)Nc3ccccc3)ccc2O[C@@H]1CN(C)Cc1ccc(C(F)(F)F)cc1` was tested, and the cytotoxicity call was “active”. With `C[C@H]1CN([C@@H](C)CO)S(=O)(=O)c2ccc(C#CC3CC3)cc2O[C@H]1CN(C)C(=O)c1cccc(F)c1` the cytotoxicity call was “inactive”. In the case of `C[C@@H]1CCCCO[C@H](CN(C)Cc2ccc(Cl)c(Cl)c2)[C@H](C)CN([C@@H](C)CO)C(=O)c2cc(NS(=O)(=O)c3ccc(Cl)cc3)ccc2O1`, the cytotoxicity call is reported as “inactive”. With `C[C@@H]1CN([C@@H](C)CO)C(=O)c2cc(NS(=O)(=O)c3ccc(F)cc3)ccc2O[C@@H]1CN(C)Cc1ccc(Cl)c(Cl)c1` the cytotoxicity call was “inactive”. `C[C@@H]1CCCCO[C@H](CN(C)Cc2ccc(Cl)c(Cl)c2)[C@@H](C)CN([C@@H](C)CO)C(=O)c2cc(NC(=O)Cc3ccccc3)ccc2O1` was tested, and the cytotoxicity call was “inactive”. With `CCn1cc(-c2ccnc3[nH]c(-c4cccc(CN(C)C)c4)cc23)c(-c2ccc(NC(=O)N(C)C)cc2)n1` the cytotoxicity call was “active”. With `C[C@H](CO)N1C[C@H](C)[C@H](CN(C)Cc2ccc(C(=O)Nc3ccccc3N)cc2)Oc2ccc(NC(=O)Nc3ccc(F)cc3)cc2CC1=O` the cytotoxicity call was “inactive”. `C[C@@H]1CN([C@H](C)CO)C(=O)c2cccc(NC(=O)Nc3ccc(C(F)(F)F)cc3)c2O[C@@H]1CN(C)C(=O)Nc1ccc(F)cc1` was tested, and the cytotoxicity call was “inactive”. `CCNC(=O)C[C@H]1CC[C@H](NC(=O)C2CCOCC2)[C@@H](CO)O1` was tested, and the cytotoxicity call was “inactive”. In the case of `COc1ccc2c3c([nH]c2c1)[C@@H](CO)N(C[C@]13CCN(CC1)S(=O)(=O)c1cn(cn1)C)C(=O)Nc1ccc(cc1)F`, the cytotoxicity call is reported as “inactive”. For `C[C@@H]1CN([C@@H](C)CO)C(=O)Cc2cc(NC(=O)Nc3ccc4c(c3)OCO4)ccc2O[C@H]1CN(C)Cc1ccc(C(F)(F)F)cc1`, the cytotoxicity call was “inactive”. In the case of `COc1ccccc1C#Cc1ccc2c(c1)O[C@H](CN(C)Cc1ccncc1)[C@@H](C)CN([C@H](C)CO)S2(=O)=O`, the cytotoxicity call is reported as “inactive”. For `C[C@H]1CN([C@@H](C)CO)S(=O)(=O)c2ccc(C#Cc3ccc(F)cc3)cc2O[C@H]1CN(C)CC1CC1`, the cytotoxicity call was “inactive”. With `C[C@H](CO)N1C[C@H](C)[C@H](CN(C)Cc2ccc(Cl)c(Cl)c2)OCc2ccccc2-c2c(n(C)c3ccccc23)C1=O` the cytotoxicity call was “inactive”. In the case of `Cc1ccc2c(=O)c3ccccc3n(CCCN)c2c1C`, the cytotoxicity call is reported as “inactive”. For `C[C@@H]1CN([C@H](C)CO)S(=O)(=O)c2ccc(-c3cccnc3)cc2O[C@H]1CN(C)C(=O)NC1CCCC1`, the cytotoxicity call was “inactive”. In the case of `C[C@@H]1CN([C@@H](C)CO)C(=O)c2cccc(NC(=O)Nc3cccc4ccccc34)c2O[C@H]1CN(C)S(=O)(=O)c1ccc(F)cc1`, the cytotoxicity call is reported as “inactive”. `Cc1cccnc1[C@H](c1ccc(F)cc1)N(C)C(=O)C1CCN(CCOc2ccc(Cl)cc2Cl)CC1` was tested, and the cytotoxicity call was “active”. `C[C@H]1CN([C@@H](C)CO)C(=O)c2cc(NC(=O)Cc3ccccc3)ccc2O[C@H]1CN(C)Cc1ccc(C(F)(F)F)cc1` was tested, and the cytotoxicity call was “inactive”. With `O=C(O)CCCN1C(=O)c2cccc3cccc(c23)C1=O` the cytotoxicity call was “inactive”. With `C[C@H]1CN([C@@H](C)CO)C(=O)c2cccc(NC(=O)Nc3cccc4ccccc34)c2O[C@H]1CN(C)C(=O)Nc1cccc2ccccc12` the cytotoxicity call was “inactive”. In the case of `CC(C)C[C@H](NC(=O)CNC(=O)c1cc(Cl)ccc1Cl)B1OC(=O)C[C@](CC(=O)O)(C(=O)O)O1`, the cytotoxicity call is reported as “active”. `COc1ccc(S(=O)(=O)Nc2ccc3c(c2)CC(=O)N([C@@H](C)CO)C[C@@H](C)[C@@H](CN(C)Cc2ccc(-c4ccccc4)cc2)O3)cc1` was tested, and the cytotoxicity call was “inactive”. `CC1(C)CC[C@]2(C(=O)O[C@@H]3O[C@H](CO[C@@H]4O[C@H](CO)[C@@H](O)[C@H](O)[C@H]4O)[C@@H](O)[C@H](O)[C@H]3O)CC[C@]3(C)C(=CC[C@H]4[C@@]5(C)CC[C@H](O[C@@H]6OC[C@H](O)[C@H](O)[C@H]6O)C(C)(C)[C@@H]5CC[C@]43C)[C@@H]2C1` was tested, and the cytotoxicity call was “inactive”. For `C[C@@H]1CN([C@@H](C)CO)C(=O)Cc2cc(NS(=O)(=O)c3cn(C)cn3)ccc2O[C@@H]1CN(C)Cc1ccncc1`, the cytotoxicity call was “inactive”. In the case of `C[C@@H]1CN([C@@H](C)CO)C(=O)c2cc(NC(=O)Nc3ccc(C(F)(F)F)cc3)ccc2O[C@H]1CN(C)CC1CCCCC1`, the cytotoxicity call is reported as “active”. `Nc1cc(=O)[nH]c(=O)n1-c1ccc(Cl)cc1` was tested, and the cytotoxicity call was “inactive”. For `CC(C)NC(=O)N(C)C[C@@H]1OCc2cnnn2CCCC(=O)N([C@@H](C)CO)C[C@@H]1C`, the cytotoxicity call was “inactive”. For `C[C@H](CO)N1C[C@H](C)[C@@H](CN(C)Cc2ccc(C(F)(F)F)cc2)Oc2ccc(NC(=O)Nc3cccc4ccccc34)cc2CC1=O`, the cytotoxicity call was “inactive”. For `C[C@H](CO)N1C[C@H](C)[C@H](CN(C)Cc2ccc(C(=O)O)cc2)Oc2ccc(NC(=O)Nc3ccc(C(F)(F)F)cc3)cc2CC1=O`, the cytotoxicity call was “inactive”. With `C=CCC[C@H](Cc1ccc(F)cc1)C(=O)O[C@@H](CNC(=O)[C@H](CC=C)CC(=O)N(CCO)Cc1ccccc1)c1ccccc1` the cytotoxicity call was “inactive”. In the case of `C[C@H]1CN([C@@H](C)CO)C(=O)c2cccc(NC(=O)Nc3ccc(F)cc3)c2O[C@H]1CN(C)Cc1ccc(Cl)c(Cl)c1`, the cytotoxicity call is reported as “inactive”. `COc1cccc2c1C(=O)c1c(O)c3c(c(O)c1C2=O)C[C@@](O)(C(=O)CO)C[C@@H]3O[C@H]1C[C@H](N)[C@H](O)[C@H](C)O1` was tested, and the cytotoxicity call was “active”. With `Cc1ccc(S(=O)(=O)Nc2ccc3c(c2)CC(=O)N([C@H](C)CO)C[C@H](C)[C@H](CN(C)Cc2ccc(Cl)c(Cl)c2)O3)cc1` the cytotoxicity call was “active”. With `C[C@H](CO)N1C[C@H](C)[C@H](CN(C)Cc2ccc(Oc3ccccc3)cc2)Oc2ccc(NC(=O)Cc3cn(C)c4ccccc34)cc2CC1=O` the cytotoxicity call was “inactive”. `C[C@@H]1O[C@H](O)[C@@H](F)[C@H](O)[C@@H]1O` was tested, and the cytotoxicity call was “inactive”. For `CNc1cccc(CN)c1`, the cytotoxicity call was “inactive”. In the case of `CC/N=c1\sc(C(=O)OC)cc(=O)n1CC`, the cytotoxicity call is reported as “inactive”. With `C[C@@H]1CN([C@H](C)CO)C(=O)c2cc(NC(=O)Nc3cccc4ccccc34)ccc2O[C@@H]1CN(C)Cc1ccc(Oc2ccccc2)cc1` the cytotoxicity call was “inactive”. For `C[C@@H]1CN([C@@H](C)CO)C(=O)Cc2cc(NC(=O)Cc3cn(C)c4ccccc34)ccc2O[C@@H]1CN(C)S(=O)(=O)c1cn(C)cn1`, the cytotoxicity call was “inactive”. `CO[C@@H]1CN(C)C(=O)c2cc(NC(=O)C3CCOCC3)ccc2OC[C@@H](C)N(Cc2cccnc2)C[C@@H]1C` was tested, and the cytotoxicity call was “inactive”.
